Measurements published in PubChem BioAssay (NCI).
Several values for one entry are separate records, joined by “and”; a condition that tells them apart may be missing. Equal entries are not always repeated. Compounds without any hit were thinned out: in the full panel of roughly 83,000, 20% have a hit.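 For each line, cells grew in 96-well plates with the test compound present at a single concentration for 48 hours.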 Values without a mark were called inactive. Activity calls are given as the source filed them. Rule for the calls: active = growth percent below 10; inactive = the rest.

Experiments:
Experiment in all cases: NCI-60 one-dose screen, 48 h (100 = growth as untreated, 0 = no growth, -100 = all killed)
Details in all cases: 10 µM unless noted
NCI-H23 lung = system: NCI-H23 lung
NCI-H226 lung = system: NCI-H226 lung
NCI-H322M lung = system: NCI-H322M lung
HOP-62 NSCLC = system: HOP-62 NSCLC
NCI-H460 lung = system: NCI-H460 lung
HOP-92 NSCLC = system: HOP-92 NSCLC
NCI-H522 lung = system: NCI-H522 lung
A549/ATCC NSCLC = system: A549/ATCC NSCLC
786-0 renal = system: 786-0 renal
COLO 205 colon = system: COLO 205 colon
DU-145 prostate = system: DU-145 prostate
K-562 leukemia = system: K-562 leukemia
MALME-3M melanoma = system: MALME-3M melanoma
MDA-MB-231 breast = system: MDA-MB-231 breast
RXF 393 renal = system: RXF 393 renal
SF-268 CNS = system: SF-268 CNS
SF-295 CNS = system: SF-295 CNS
SF-539 CNS = system: SF-539 CNS
UACC-257 melanoma = system: UACC-257 melanoma
M14 melanoma = system: M14 melanoma

Row | Compound | growth (NCI-H23 lung) | growth (NCI-H226 lung) | growth (NCI-H322M lung) | growth (HOP-62 NSCLC) | growth (NCI-H460 lung) | growth (HOP-92 NSCLC) | growth (NCI-H522 lung) | growth (A549/ATCC NSCLC) | growth (786-0 renal) | growth (COLO 205 colon) | growth (DU-145 prostate) | growth (K-562 leukemia) | growth (MALME-3M melanoma) | growth (MDA-MB-231 breast) | growth (RXF 393 renal) | growth (SF-268 CNS) | growth (SF-295 CNS) | growth (SF-539 CNS) | growth (UACC-257 melanoma) | growth (M14 melanoma)
1 | Cc1cccc(C)c1Nc1nnc(-c2c[nH]c3ccccc23)o1 | 88.8% | 78.9% | 98% | 83.1% | 99.7% | 89.9% | 89.4% | 98.1% | 105% | 110% | 107% | 98.4% | 78.4% | 79.1% | 108% | 104% | 96% | 94.1% | 95.7% | 102%
2 | Nc1nnc(-c2cncc(Br)c2)c(-c2c[nH]c3ccc(Br)cc23)n1 | 70.7% | 76.5% | 78.2% | 72.7% | 39.6% | 83.3% | 17.9% | 49.2% | 55.5% | 51.3% | 85.9% | 19.1% | 74.1% | 48.7% | 55.6% | 77.1% | 74.5% | 52.3% | 73.9% | 44.5%
3 | CN(C)c1nc(NCCNS(=O)(=O)c2ccc(C(=O)/C=C/c3ccc(F)cc3)cc2)nc(N2CCOCC2)n1 | 50.9% | 74% | 84.4% | 76.2% | 78.5% | 77.8% | 28.7% | 7.37% (active) | -55.7% (active) | 35% | 33.3% | 0.84% (active) | 84.8% | 36.4% | 76.6% | 73% | 79.2% | 12.2% | 70.1% | 12.7%
4 | O=C(Nc1ccc(-c2ccc3c(c2)NC(=O)/C3=C\c2ccc[nH]2)cc1)Nc1ccc(Cl)c(Cl)c1 | 37.8% | 78.1% | 73.4% | 61.9% | 17.4% | 88.5% | 63% | 62% | 35.9% | 58% | 54.3% | 39% | 68.7% | 71.5% | -1.35% (active) | 48.9% | 23.3% | -48.9% (active) | 76% | 59.3%
5 | CC1=NN(C2=NC(=O)C(CC(=O)Nc3ccccc3C(F)(F)F)S2)C(c2ccc(N(C)C)cc2)C1 (stereo not given) | 72.6% | 53.1% | 76.1% | 78.3% | 39.6% | 7.13% (active) | 33.1% | 38.2% | 61.4% | 63.5% | 63.6% | 28.3% | 61.8% | 66% | 11.6% | 47.4% | 41.3% | 40.2% | 58.1% | 47.7%
6 | c1ccc(CSc2nnc(-c3ccc4nc(-c5ccccc5)[nH]c4c3)o2)cc1 | 68% | -40.1% (active) | 35.9% | -3.53% (active) | -41.3% (active) | 32.2% | 33.7% | -12.4% (active) | -17.3% (active) | 78.3% | 21.4% | 33.5% | 7.77% (active) | -12.8% (active) | -22.1% (active) | 8.24% (active) | 17.1% | -39.9% (active) | 57.6% | 41.5%
7 | CC(Nc1ncnc2ccc(-c3ccc4oc(N)nc4c3)cc12)c1ccccc1 (stereo not given) | 16.4% | -10.2% (active) | -24.9% (active) | -53.1% (active) | 3.34% (active) | -45.9% (active) | 18.4% | 13.3% | -48.2% (active) | 14% | 14% | 7.11% (active) | -26.5% (active) | -38% (active) | -77.9% (active) | 35.6% | -17.4% (active) | -89.4% (active) | 73.4% | 23.7%
8 | CNc1nc2ccccc2n2c(-c3ccc(O)c(O)c3)cnc12 | 16.1% | -14.9% (active) | 38.8% | 26.5% | 3.63% (active) | 13.9% | -39.6% (active) | 15.9% | 24.7% | -54.3% (active) | 2.32% (active) | 11.1% | 16% | 20.9% | -4.31% (active) | 5.12% (active) | 11% | -43% (active) | 57.1% | -1% (active)
9 | CC(=O)Nc1cccc(-n2c(COc3ccc(Br)cc3)nc3ccccc32)c1 | 94% and 107% | 76.2% and 107% | 103% and 104% | 119% and 114% | 105% and 107% | 90% and 108% | 97.1% and 108% | 115% and 108% | 115% and 103% | 108% and 124% | 106% and 89.7% | 91.4% and 106% | 96.3% and 98.8% | 80% and 102% | 82.4% and 106% | 91% and 103% | 89.6% and 103% | 87.4% and 106% | 130% and 107% | 109% and 108%
10 | CN1C(=O)C2(C(C#N)=C(c3ccc(Cl)cc3)Nc3c2c(-c2ccccc2)nn3-c2ccccc2)c2ccccc21 (stereo not given) | 80% | 69.3% | 87.5% | 44.5% | 92.4% | 75.1% | 85.8% | 89.7% | 97.2% | 85.9% | 93.6% | 40.8% | 78.9% | 46.1% | 77% | 93.5% | 77.4% | -85.3% (active) | 112% | 77.2%
11 | Nc1cc(-c2c[nH]c3ccc(F)cc23)nc2cc(-c3c[nH]c4ccccc34)nn12 | -12.7% (active) | 52.9% | 30.2% | 1.04% (active) | 3.08% (active) | -9.18% (active) | -49.9% (active) | 9.83% (active) | -81% (active) | -88.8% (active) | 26.9% | 5.2% (active) | -28% (active) | -65.5% (active) | 36.5% | 35.4% | -66% (active) | -74.8% (active) | -63.3% (active) | -23.1% (active)
12 | COc1cccc2nc(Nc3cccc(NC(=O)c4ccc(CN5CCN(C)CC5)c(C(F)(F)F)c4)c3)ccc12 | -97.8% (active) | -93.4% (active) | -100% (active) | -78.5% (active) | -77.1% (active) | -66.7% (active) | -87% (active) | -70.5% (active) | -81.7% (active) | -73.7% (active) | -83.5% (active) | 2.54% (active) | -96.4% (active) | -97.9% (active) | -98.5% (active) | -54.4% (active) | -95.1% (active) | -100% (active) | -83.1% (active) | -85.2% (active)
13 | CN(C(=O)CN1C(=O)/C(=C/c2ccco2)SC1=S)C1CCS(=O)(=O)C1 (stereo not given) | 100% | 100% | 99.3% | 123% | 95.5% | 102% | 15.4% | 102% | 93.4% | 119% | 103% | 85.1% | 97.1% | 108% | 108% | 93.9% | 104% | 104% | 96.4% | 94.6%
14 | O=C(Nc1ccc(S(=O)(=O)N2CCCCC2)cc1)C(Cl)Cl | 103% | 127% | 114% | 108% | 108% | 116% | 98.4% | 104% | 98.9% | 120% | 104% | 111% | 99.3% | 109% | 115% | 105% | 106% | 107% | 101% | 112%
15 | COc1ccc(-c2nc3ccc(-c4nnc(SCc5ccccc5)o4)cc3[nH]2)cc1 | 8.09% (active) | -76.5% (active) | 0.722% (active) | -72.7% (active) | -15.7% (active) | 20.9% | -16.2% (active) | -5.6% (active) | -62.5% (active) | 44.6% | 10.2% | 11.2% | -74.9% (active) | -67.3% (active) | -75.3% (active) | -6.18% (active) | -75% (active) | -99.7% (active) | 21.8% | 5.59% (active)
